Screens: PubChem BioAssay, National Center for Advancing Translational Sciences (NCATS)
Most compounds without a hit are left out; they make up all but 19% or so of the library.
HT1080 IDH1KD tx – toxicity to HT-1080 IDH1 knockdown cells (counter line); 360,000 tested, 2% active; HT-1080 IDH1 knockdown viability, ATP luminescence, 48 h; Potency, µM (titrated, usually from 46.1 µM), without a hit: at the highest dose activity, negative = toxicity, most hits filed as cytotoxic;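 note: potency is the fitted concentration of half-maximal effect; 0% = DMSO wells and -100% = cell-free medium wells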
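Using the IDH1-knockdown HT-1080 line run in the same batch and compound series as the NT line, viability after 48 h at 37 °C was determined by CellTiter-Glo luminescence and expressed as % activity.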
ELG1 DNA repair – ELG1-dependent DNA repair inhibition; AID 504467; Potency, µM (titrated, usually from 46.1 µM), for the others: top-dose activity change, negative = inhibition, most hits filed as inhibitors; HEK293T ELG1-luciferase reporter, luminescence, 16 h; DNA damage induced by 5-fluorouridine; 330,000 tested, 2.3% active; note: potency is the fitted concentration of half-maximal effect; nearly all actives have a fitted effect of over 55% in size
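DMSO vehicle served as the neutral condition. Each well held 2,000 cells given 5-fluorouridine plus compound; after 16 hr at 37 °C/5% CO2, ONE-Glo was added and luciferase measured 30 min later.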
TDP1 cell noCPT – qHTS for Inhibitors of human tyrosyl-DNA phosphodiesterase 1 (TDP1): qHTS in cells in absence of CPT. Potency, µM (top dose mostly 46.2 µM), without a hit: top-dose activity change, negative = growth inhibition, usual class: inhibitors. 420,000 tested, 15% active. DT40 Tdp1-/- hTDP1 cells, no CPT, ATP luminescence, 48 h. AID 686978, 2013; note: potency is the fitted concentration of half-maximal effect; nearly all actives have a fitted effect of over 55% in size
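Compound effects on proliferation are scored in DT40 Tdp1-/-;hTDP1 cells in the absence of CPT. ATP levels (CellTiter-Glo luminescence) are recorded after a ≥48 hr, 37 °C incubation.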
IL-1B inflam inh – inhibitors of inflammasome signaling (IL-1 beta secretion). AID 743279. 360,000 tested, 4.7% active. activity change, % at 57.5 µM. THP-1 LPS/ATP IL-1B secretion, AlphaLISA, 16 h; active compounds read low; in the data active = activity change below about -50%; inconclusive = mostly about -30% to -49%
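Secreted IL-1B measured by AlphaLISA bead assay after 16 h compound exposure of THP-1 cells; compounds (final up to 57.5 uM) added 1 h before LPS (250 ng/mL) and ATP (1.25 mM) stimulation; lower signal means less secretion.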
DT40 TDP1 CPT – DT40-hTDP1 cell growth loss with CPT. chicken DT40 Tdp1-/-;hTDP1 cells + 20 nM CPT, ATP luminescence, 48 h. Potency, µM (top dose mostly 46.2 µM), for the others: top-dose activity change, negative = growth inhibition, usual class: inhibitors. 420,000 tested, 12% active. AID 686979; note: potency is the fitted concentration of half-maximal effect; nearly all actives have a fitted effect of over 55% in size
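Cell growth measured by CellTiter-Glo luminescence after a minimum 48 h, 37 C compound exposure with 20 nM CPT in Tdp1-knockout DT40 cells stably expressing hTDP1, seeded 400/well; qHTS titration format.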
HT1080NT lethal – kills 2HG-producing HT-1080-NT fibrosarcoma cells; Potency, µM (top dose mostly 46.1 µM), inactives show at the highest dose activity, negative = less viability, most hits filed as cytotoxic; HT-1080-NT fibrosarcoma viability, CellTiter-Glo ATP luminescence, 48 h; 360,000 tested, 1.6% active;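 note: NT is the 2HG producing partner of a matched IDH1 knockdown line; potency is the fitted concentration of half-maximal effect; 0% = DMSO-treated cells and -100% = media-only wells without cells; nearly all actives have a fitted effect of over 55% in size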
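HT-1080-NT fibrosarcoma cells (2HG-overproducing), 750 cells/well in RPMI with 5% FBS, dosed after 2 h and incubated 48 h at 37C. CellTiter-Glo luminescence normalized to DMSO and no-cell wells; concentration-response curves fitted and classed.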
Active calls of the source: *. Unless noted, calls come from the whole dose curve; as a rule, active = well fitted curve in the direction sought with a large enough effect; inconclusive = small, poorly fitted or top-dose-only effect, or another doubt; inactive = no such curve, though single readings can be large; an effect the other way counts as inactive or inconclusive. Unless noted, % is set by controls: 0 for no effect and ±100 for the full control effect.

Screening O=C(NCc1cccc(Cl)c1)c1ccc(S(=O)(=O)N2CCCCC2)cc1 returned HT1080 IDH1KD tx 3%, TDP1 cell noCPT inconclusive, IL-1B inflam inh -3, DT40 TDP1 CPT -13% and HT1080NT lethal 0%.
CCOC(=O)CN(C(=O)Cn1nnc(-c2ccc(OC)cc2)n1)C(C(=O)NC1CCCC1)c1ccc(F)cc1 (stereo not given) was read as HT1080 IDH1KD tx 5%, ELG1 DNA repair -13%, TDP1 cell noCPT -29%, IL-1B inflam inh -5, DT40 TDP1 CPT inconclusive and HT1080NT lethal 14%.
For Cc1cc2c(NCc3ccccc3)ncnc2s1 the results were HT1080 IDH1KD tx inconclusive, ELG1 DNA repair -16%, TDP1 cell noCPT 6.5µM*, IL-1B inflam inh inconclusive, DT40 TDP1 CPT inconclusive and HT1080NT lethal -9%.
For COc1ccc(NC(=O)O[C@@H](C)[C@@H]2CN3CCc4c([nH]c5ccc(-c6ccc(OC)cc6)cc45)[C@@H]3C[C@@H]2N(C)C(=O)Nc2ccc(OC)cc2)cc1 the results were HT1080 IDH1KD tx -23%, TDP1 cell noCPT 13µM*, IL-1B inflam inh -6, DT40 TDP1 CPT inconclusive and HT1080NT lethal -23%.
For COc1ccc(-c2onc(C)c2C)cc1S(=O)(=O)N1CCN(c2cc(C)ccc2C)CC1 the results were TDP1 cell noCPT 21µM* and DT40 TDP1 CPT inconclusive.
For O=C(/C=C/c1ccc([N+](=O)[O-])s1)N1CCCC1 the results were HT1080 IDH1KD tx -19%, ELG1 DNA repair 15µM*, TDP1 cell noCPT 10µM*, IL-1B inflam inh 7, DT40 TDP1 CPT 21µM* and HT1080NT lethal inconclusive.
`CCOC(=O)C1=C(O)/C(=C/c2cn(CC(=O)N3CCCC3)c3ccccc23)SC1=Nc1ccccc1` gave HT1080 IDH1KD tx 5%, ELG1 DNA repair 4.1µM*, TDP1 cell noCPT 18µM*, IL-1B inflam inh inconclusive, DT40 TDP1 CPT 18µM* and HT1080NT lethal -1%.
For CCn1c(CNc2nc3ccccc3n2C(C)C)nc2ccccc21 the results were HT1080 IDH1KD tx -4%, ELG1 DNA repair 0%, TDP1 cell noCPT 10µM*, IL-1B inflam inh -28, DT40 TDP1 CPT 15µM* and HT1080NT lethal -12%.
`Cc1noc(C)c1C(=O)N1CCC2(CCCN(C(c3ccccc3)c3ccccc3)C2)CC1` gave TDP1 cell noCPT 23µM* and DT40 TDP1 CPT inconclusive.
COc1ccc2c(c1)[nH]c1c(N3CCN(Cc4ccc5c(c4)OCO5)CC3)ncnc12 was read as HT1080 IDH1KD tx inconclusive, ELG1 DNA repair 21µM*, TDP1 cell noCPT 1.6µM*, IL-1B inflam inh -105*, DT40 TDP1 CPT 2.3µM* and HT1080NT lethal -19%.
`COc1ccc(/C=N/NC(=O)C(=O)N2CCCCCC2)cc1O` gave HT1080 IDH1KD tx 13%, ELG1 DNA repair 4%, TDP1 cell noCPT -4%, IL-1B inflam inh -11, DT40 TDP1 CPT 0% and HT1080NT lethal 1%.
COC(=O)c1ccccc1NC(=O)Cn1nnc2sc(-c3ccccc3)cc2c1=O was read as TDP1 cell noCPT 2% and DT40 TDP1 CPT -3%.
Screening Cc1ccc(-n2nc(C(=O)N3CCCCC3)c(=O)n(C)c2=O)cc1 returned TDP1 cell noCPT -8% and DT40 TDP1 CPT 2%.
`CCOc1ccc(NC2=CC(=O)CCC2)cc1` gave HT1080 IDH1KD tx -5%, ELG1 DNA repair 17%, TDP1 cell noCPT -2%, IL-1B inflam inh 14, DT40 TDP1 CPT 22% and HT1080NT lethal -18%.
Screening CSc1nc(N)nc2c1ncn2Cc1ccccc1 returned HT1080 IDH1KD tx -3%, TDP1 cell noCPT inconclusive, IL-1B inflam inh 21, DT40 TDP1 CPT inconclusive and HT1080NT lethal 2%.
Screening O=C(Nc1ccccc1)Nc1ccc(Oc2cccnc2)nc1 returned HT1080 IDH1KD tx -10%, ELG1 DNA repair inconclusive, TDP1 cell noCPT 16µM*, IL-1B inflam inh -6, DT40 TDP1 CPT inconclusive and HT1080NT lethal -24%.
Screening O=c1c(-c2ccccc2)nc2cnc(N3CCOCC3)nc2n1Cc1cccs1 returned TDP1 cell noCPT -10% and DT40 TDP1 CPT inconclusive.
`CC(=O)O[C@@]1(C(C)=O)CCC2C3C=C(C)C4=CC(=O)CCC4(C)C3CCC21C` (stereo not given in full) gave TDP1 cell noCPT -15% and DT40 TDP1 CPT -6%.
Cc1nc2scc(C)n2c(=O)c1S(=O)(=O)N1CCN(c2cccc(C(F)(F)F)c2)CC1 was read as HT1080 IDH1KD tx -3%, ELG1 DNA repair -19%, TDP1 cell noCPT inconclusive, IL-1B inflam inh 18, DT40 TDP1 CPT -20% and HT1080NT lethal -20%.
`COc1ccc(-n2c(CN3CCC(C)CC3)nc3ccc([N+](=O)[O-])cc3c2=O)c(OC)c1` gave HT1080 IDH1KD tx -4%, ELG1 DNA repair -10%, TDP1 cell noCPT inconclusive, IL-1B inflam inh 17, DT40 TDP1 CPT 18µM* and HT1080NT lethal -6%.
`N#CC1=C(N)C(C#N)(C#N)C(c2ccc[nH]2)C2CCCC=C12` (stereo not given) gave HT1080 IDH1KD tx inconclusive, ELG1 DNA repair inconclusive, TDP1 cell noCPT inconclusive, IL-1B inflam inh -27, DT40 TDP1 CPT inconclusive and HT1080NT lethal -24%.
`COCCCNC(=O)CN(c1ccc(F)cc1)S(=O)(=O)c1ccc2c(c1)OCCO2` gave HT1080 IDH1KD tx -1%, ELG1 DNA repair 13%, TDP1 cell noCPT -5%, IL-1B inflam inh 21, DT40 TDP1 CPT 9% and HT1080NT lethal 0%.
`c1nc(N2CCC3(CC2)OCCO3)c2[nH]cnc2n1` gave HT1080 IDH1KD tx 21%, ELG1 DNA repair 8%, TDP1 cell noCPT -23%, IL-1B inflam inh 1, DT40 TDP1 CPT -27% and HT1080NT lethal 13%.
Screening COc1ccc(CCNCC(=O)Nc2ccc(C)c(S(=O)(=O)N(C)C)c2)cc1OC returned HT1080 IDH1KD tx 0%, ELG1 DNA repair -23%, TDP1 cell noCPT -7%, IL-1B inflam inh 7, DT40 TDP1 CPT inconclusive and HT1080NT lethal -2%.
For COc1cnc(-c2cccc(C(F)(F)F)c2)c(NC(=O)c2cc3ccccc3s2)n1 the results were HT1080 IDH1KD tx 21%, TDP1 cell noCPT 10µM*, IL-1B inflam inh -7, DT40 TDP1 CPT 18µM* and HT1080NT lethal -2%.
OC(c1ccc(F)c(F)c1)c1nc(-c2ccncc2)cs1 (stereo not given) was read as HT1080 IDH1KD tx inconclusive, TDP1 cell noCPT 8.2µM*, IL-1B inflam inh 5, DT40 TDP1 CPT 8.2µM* and HT1080NT lethal 0%.
